Experimental data reported in PubChem BioAssay AID1159580 (chemical genetic matrix, 2015).
Where “and” joins values, the source holds several entries; their conditions need not be identical. Equal values may be shown once. The whole screen tested about 5,500 compounds, of which about 2,000 (36%) were called active. Roughly 18% stayed inconclusive and do not appear here. Rule as the data show it: active = normalized growth mostly below about 0.91 (no sharp cut-off); inconclusive = no clear call, values can overlap the other calls; inactive = mostly above about 0.92. The list shows a part of the results.

Assay: chemical genetic growth profiling, strain panel (AID 1159580);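 also: tested at 20 µM; growth read once vehicle control cultures reached saturation at 30 °C; 1 = growth at the plate median or of vehicle wells; lower values mean less growth of the strain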
Details: S. cerevisiae deletion strains, growth OD

Measured: normalized growth

CC(CCC(=O)O)[C@H]1CCC2C3CC[C@@H]4CC(=O)CC[C@]4(C)C3C=C[C@@]21C (some centres not stated)
active: locus YDL035C, strain GPR1, stronger effect = lower value 0.832 | locus YGL078C, strain dbp3, stronger effect = lower value 0.87 | locus YKL009W, strain mrt4, stronger effect = lower value 0.809 | locus YOR184W, strain ser1, stronger effect = lower value 0.795
inactive: locus YBR021W, strain FUR4, stronger effect = lower value 0.906 | locus YBR229C, strain ROT2, stronger effect = lower value 1.03 | locus YCL029C, strain bik1, stronger effect = lower value 0.984 | locus YDL074C, strain BRE1, stronger effect = lower value 0.992 | locus YDL101C, strain DUN1, stronger effect = lower value 1.02 | locus YDL185W, strain tfp1, stronger effect = lower value 1.02 | locus YDL192W, strain arf1, stronger effect = lower value 1 | locus YDR101C, strain arx1, stronger effect = lower value 0.967 | locus YDR162C, strain NBP2, stronger effect = lower value 0.999 | locus YDR318W, strain mcm21, stronger effect = lower value 0.982 | locus YDR388W, stronger effect = lower value 1.01 | locus YDR502C, strain sam2, stronger effect = lower value 0.928 | locus YEL061C, strain CIN8, stronger effect = lower value 1.03 | locus YER110C, stronger effect = lower value 1.05 | locus YER155C, strain BEM2, stronger effect = lower value 1.06 | locus YER167W, strain BCK2, stronger effect = lower value 1.05 | locus YGL086W, strain mad1, stronger effect = lower value 0.971 | locus YGL248W, strain PDE1, stronger effect = lower value 0.963 | locus YGR078C, strain PAC10, stronger effect = lower value 1.02 | locus YGR135W, strain pre9, stronger effect = lower value 0.953 | locus YGR229C, strain SMI1, stronger effect = lower value 0.904 | locus YGR252W, strain gcn5, stronger effect = lower value 0.779 | locus YHR030C, strain SLT2, stronger effect = lower value 1.06 and 0.918 | locus YHR079C, strain IRE1 (second series), stronger effect = lower value 1.03 | locus YHR079C, strain IRE1, stronger effect = lower value 0.944 | locus YHR094C, strain hxt1, stronger effect = lower value 1.03 | locus YHR129C, strain ARP1, stronger effect = lower value 1.04 | locus YHR200W, strain rpn10, stronger effect = lower value 1.03 | locus YIL066C, strain RNR3, stronger effect = lower value 1.02 | locus YIL073C, strain SPO22, stronger effect = lower value 0.955 | locus YIL125W, strain kgd1, stronger effect = lower value 0.98 | locus YIR030C, strain dcg1, stronger effect = lower value 1.02 | locus YJL095W, strain BCK1, stronger effect = lower value 0.959 and 0.937 | locus YJL134W, strain LCB3, stronger effect = lower value 1.05 | locus YJL168C, strain set2, stronger effect = lower value 1.03 | locus YJL187C, strain SWE1 (second series), stronger effect = lower value 0.986 | locus YJR043C, strain POL32, stronger effect = lower value 0.985 | locus YJR066W, strain TOR1, stronger effect = lower value 0.893 | locus YKL068W, stronger effect = lower value 1.04 | locus YKL085W, strain MDH1 (second series), stronger effect = lower value 1.03 | locus YKL085W, strain MDH1, stronger effect = lower value 1.03 | locus YKL190W, strain CNB1, stronger effect = lower value 1.04 | locus YKR001C, strain vps1, stronger effect = lower value 0.955 | locus YLR039C, strain RIC1, stronger effect = lower value 0.953 | locus YLR058C, strain SHM2, stronger effect = lower value 1.01 | locus YLR102C, strain apc9, stronger effect = lower value 1.03 | locus YLR113W, strain HOG1, stronger effect = lower value 0.882 | locus YLR262C, strain YPT6, stronger effect = lower value 0.895 | locus YLR268W, strain sec22, stronger effect = lower value 0.949 | locus YLR330W, strain CHS5, stronger effect = lower value 1.04 | locus YLR342W, strain FKS1 (second series), stronger effect = lower value 0.87 | locus YLR371W, strain rom2, stronger effect = lower value 1.05 | locus YLR418C, strain cdc73, stronger effect = lower value 0.889 | locus YML016C, strain PPZ1, stronger effect = lower value 1.04 | locus YML032C, strain rad52, stronger effect = lower value 0.959 | locus YML124C, strain tub3, stronger effect = lower value 1.04 | locus YMR078C, strain ctf18, stronger effect = lower value 1.03 | locus YMR223W, strain ubp8, stronger effect = lower value 0.969 | locus YMR307W, strain GAS1, stronger effect = lower value 0.875 | locus YNL067W, strain RPL9B, stronger effect = lower value 0.971 | locus YNL153C, strain GIM3, stronger effect = lower value 0.966 | locus YNL183C, strain NPR1, stronger effect = lower value 0.883 | locus YNL233W, strain BNI4, stronger effect = lower value 1.02 | locus YNL250W, strain rad50, stronger effect = lower value 1 | locus YNL271C, strain bni1, stronger effect = lower value 0.992 | locus YNL298W, strain CLA4, stronger effect = lower value 0.926 | locus YNL307C, strain MCK1, stronger effect = lower value 1.02 | locus YNL322C, strain KRE1, stronger effect = lower value 1.04 | locus YNR052C, strain pop2, stronger effect = lower value 0.931 | locus YOL006C, strain TOP1, stronger effect = lower value 0.944 | locus YOL012C, strain htz1 1.95 | locus YOL147C, strain pex11, stronger effect = lower value 1.03 | locus YOR061W, strain CKA2, stronger effect = lower value 1.01 | locus YOR069W, strain VPS5, stronger effect = lower value 1.02 | locus YOR136W, strain idh2, stronger effect = lower value 1.03 | locus YOR144C, strain elg1, stronger effect = lower value 0.988 | locus YOR231W, strain MKK1, stronger effect = lower value 0.913 | locus YOR316C, strain cot1, stronger effect = lower value 1.03 | locus YPL055C, strain LGE1, stronger effect = lower value 1.01 | locus YPL241C, strain CIN2, stronger effect = lower value 1.04 | locus YPL256C, strain CLN2, stronger effect = lower value 0.963 | locus YPR119W, strain clb2, stronger effect = lower value 1.05 | locus YPR141C, strain kar3, stronger effect = lower value 1.05 | locus YPR163C, strain tif3, stronger effect = lower value 1 | locus YPR167C, strain met16, stronger effect = lower value 1.01 | strain wtn01, stronger effect = lower value 0.931

CC(CCC(=O)O)[C@H]1CCC2C3CC[C@@H]4C[C@H](O)CC[C@]4(C)C3C=C[C@@]21C (some centres not stated)
active: locus YAL026C, strain drs2, stronger effect = lower value 0.907 | locus YDR137W, strain rgp1, stronger effect = lower value 0.501 | locus YDR195W, strain ref2 1.2 [resistant] | locus YDR392W, strain spt3, stronger effect = lower value 0.485 | locus YGL173C, strain kem1, stronger effect = lower value 0.812 | locus YHR142W, strain chs7, stronger effect = lower value 0.839 | locus YJL164C, strain tpk1, stronger effect = lower value 0.899 | locus YJL166W, strain qcr8, stronger effect = lower value 0.894 | locus YKL160W, strain elf1, stronger effect = lower value 0.881 | locus YLR221C, strain rsa3, stronger effect = lower value 0.898 | locus YLR262C, strain YPT6 (second series), stronger effect = lower value 0.532 | locus YLR320W, strain mms22, stronger effect = lower value 0.742 | locus YML120C, strain ndi1, stronger effect = lower value 0.861 | locus YMR058W, strain fet3, stronger effect = lower value 0.869 | locus YMR125W, strain sto1, stronger effect = lower value 1.11 [resistant] | locus YNL071W, strain lat1, stronger effect = lower value 0.792 | locus YOR001W, strain rrp6, stronger effect = lower value 0.86 | locus YOR070C, strain gyp1, stronger effect = lower value 0.9 | locus YOR083W, strain WHI5, stronger effect = lower value 0.85 | locus YOR106W, strain vam3, stronger effect = lower value 0.842 | locus YOR290C, strain snf2, stronger effect = lower value 0.83 | locus YPL051W, strain arl3, stronger effect = lower value 0.817 | locus YPL078C, strain atp4, stronger effect = lower value 0.834 | locus YPL106C, strain sse1, stronger effect = lower value 1.22 [resistant]
inactive: locus YAL021C, strain ccr4, stronger effect = lower value 0.968 | locus YAL030W, strain snc1, stronger effect = lower value 1.01 | locus YBL061C, strain skt5, stronger effect = lower value 1.01 | locus YBR009C, strain hhf1, stronger effect = lower value 0.964 | locus YBR023C, strain chs3, stronger effect = lower value 0.95 | locus YBR171W, strain sec66, stronger effect = lower value 0.976 | locus YBR231C, strain swc5, stronger effect = lower value 1.02 | locus YBR279W, strain paf1, stronger effect = lower value 0.972 | locus YCL011C, strain gbp2, stronger effect = lower value 0.994 | locus YCL016C, strain dcc1, stronger effect = lower value 0.962 | locus YCL061C, strain MRC1, stronger effect = lower value 0.989 | locus YCL069W, strain vba3, stronger effect = lower value 0.997 | locus YCR088W, strain abp1, stronger effect = lower value 1.02 | locus YDL005C, strain med2, stronger effect = lower value 0.992 | locus YDL040C, strain nat1, stronger effect = lower value 1.01 | locus YDR001C, strain nth1, stronger effect = lower value 1.01 | locus YDR069C, strain doa4, stronger effect = lower value 1 | locus YDR159W, strain sac3, stronger effect = lower value 0.948 | locus YDR297W, strain sur2, stronger effect = lower value 1 | locus YDR334W, strain swr1, stronger effect = lower value 0.991 | locus YDR335W, strain msn5, stronger effect = lower value 0.969 | locus YEL003W, strain gim4, stronger effect = lower value 0.968 | locus YEL037C, strain rad23, stronger effect = lower value 0.995 | locus YEL061C, strain CIN8 (second series), stronger effect = lower value 1.01 | locus YER015W, strain faa2, stronger effect = lower value 1.01 | locus YER016W, strain bim1, stronger effect = lower value 0.999 | locus YER111C, strain swi4, stronger effect = lower value 1 | locus YER155C, strain BEM2 (second series), stronger effect = lower value 1.08 | locus YFR010W, strain ubp6, stronger effect = lower value 0.987 | locus YGL167C, strain pmr1, stronger effect = lower value 0.989 | locus YGL227W, strain vid30, stronger effect = lower value 1.03 | locus YGL240W, strain doc1, stronger effect = lower value 0.982 | locus YGL253W, strain hxk2, stronger effect = lower value 0.955 | locus YHR013C, strain ard1, stronger effect = lower value 0.973 | locus YHR027C, strain rpn1, stronger effect = lower value 0.996 | locus YJL092W, strain hpr5, stronger effect = lower value 0.986 | locus YJL095W, strain BCK1 (second series), stronger effect = lower value 1 | locus YJL115W, strain asf1, stronger effect = lower value 1.01 | locus YJL129C, strain trk1, stronger effect = lower value 0.879 | locus YJL154C, strain vps35, stronger effect = lower value 1.03 | locus YJL187C, strain SWE1, stronger effect = lower value 0.972 | locus YKR026C, strain gcn3, stronger effect = lower value 1.03 | locus YKR091W, strain srl3, stronger effect = lower value 1.01 | locus YLL001W, strain dnm1, stronger effect = lower value 1 | locus YLL026W, stronger effect = lower value 1.01 | locus YLL041C, strain sdh2, stronger effect = lower value 1 | locus YLR027C, strain aat2, stronger effect = lower value 0.944 | locus YLR258W, strain gsy2, stronger effect = lower value 0.998 | locus YLR342W, strain FKS1, stronger effect = lower value 0.968 | locus YLR357W, strain rsc2, stronger effect = lower value 1.13 | locus YLR370C, strain arc18, stronger effect = lower value 0.955 | locus YLR384C, strain iki3, stronger effect = lower value 1.03 | locus YMR129W, stronger effect = lower value 1.02 | locus YMR205C, strain PFK2, stronger effect = lower value 0.966 | locus YMR231W, strain pep5, stronger effect = lower value 0.963 | locus YNL209W, strain ssb2, stronger effect = lower value 0.99 | locus YNL248C, strain rpa49, stronger effect = lower value 0.904 | locus YNL322C, strain KRE1 (second series), stronger effect = lower value 1.04 | locus YNR049C, strain mso1, stronger effect = lower value 1 | locus YOR080W, strain dia2, stronger effect = lower value 0.997 | locus YOR265W, strain rbl2, stronger effect = lower value 1.01 | locus YOR270C, strain vph1, stronger effect = lower value 0.808 | locus YPL240C, strain hsp82, stronger effect = lower value 0.997
